For 40 molecules, max response results are on record in PubChem BioAssay (NCATS).

“And” between values parts separate entries of the source, which are not always exact repeats. Equal entries are not always repeated. Inconclusive results are not listed. The source made the active and inactive calls. Calls follow the shape of the dose curve; as a rule, active = well fitted cell-killing curve with a large enough effect; inconclusive = small, poorly fitted or top-dose-only effect, or effect the other way; inactive = flat fitted curve, though single readings scatter.
% is scaled to controls: 0 for no effect and ±100 for the full control effect.

The test is described as follows: qHTS assay for cell viability of HEK293 cells (AID 743288). Also: nearly all actives have a fitted effect of over 50% in size. The note with it: ATP luminescence (CellTiter-Glo), 18 h, hits give low values. From the text:
National Center for Advancing Translational Sciences [NCATS]
NIH Chemical Genomics Center [NCGC]
U.S. Environmental Protection Agency [EPA]
National Institutes of Environmental Health Sciences [NIEHS]
National Toxicology Program [NTP]
U.S. Food and Drug Administration [FDA]
The CellTiter-Glo Luminescent Cell Viability Assay (Promega, Madison, WI) is a homogeneous method to determine the number of viable cells in culture based on quantitation of the ATP present, which signals the presence of metabolically active cells. This cell viability assay was used to screen environmental chemicals in the Hek293 cell line.
Tox21 Assay Protocol Summary:
Cell viability after compound treatment was measured using a luciferase-coupled ATP quantitation assay (CellTiter-Glo viability assay, Promega, Madison, WI) in parental HEK293 cells. Total intracellular ATP content corresponds to the number of metabolically competent cells after compound treatment. The cells were dispensed at 2,000 cells/5 uL/well in 1,536-well white/solid bottom assay plates using a Flying Reagent Dispenser (Aurora Discovery, San Diego, CA). The cells were incubated a minimum of 5 h at 37 C, followed by the addition of 23 nL of compounds dissolved in DMSO, positive controls or DMSO only using a pintool work station (Kalypsys, San Diego, CA). The assay plates were incubated for 18 h at 37 C, followed by the addition of 5 uL/well of CellTiter-Glo reagent. After 30 min incubation at room temperature, the luminescence intensity of the plates was measured using a ViewLux plate reader (PerkinElmer, Shelton, CT).
For orientation: In qHTS, concentration-response curves come from the screen itself.
In the case of `COC(=O)CC#N`, the max response was 6.11% (inactive).

With `CCN(Cc1ccccc1)c1ccccc1`, the max response is -4.87% (inactive).

In the case of `CCCCCCC=O`, the max response was 5.62% (inactive).

Turning to `Cc1cc(C)cc(N)c1`, the max response was -3.25% (inactive).

Regarding `Cc1cccc(C(=O)O)c1`, the max response is 2.24% (inactive).

For the molecule `C=CCCCC`, the max response was 3.02% (inactive).

For `CC1(N)CCC(C(C)(C)N)CC1` (stereo not given), the max response was 3.33% (inactive).

Regarding `Cc1ccco1`, the max response was 3.18% (inactive).

Turning to `C(=C/c1ccccc1)/c1ccccc1`, the max response is -10.3% (inactive).

`O=[N+]([O-])c1cccc(Cl)c1`: the max response was -0.245% (inactive).

For the molecule `CC(CCl)OC(C)CCl` (stereo not given), the max response is -14.3% (inactive).

On to `Cc1cccc2ccccc12`, for which the max response was 1.12% (inactive).

With `O=C1C=CCCC1`, the max response was -6.57% (inactive).

For `CC(O)COC(C)(C)C` (stereo not given), the max response was -14.3% (inactive).

With `C=CCOC(=O)COCCC(C)C`, the max response is -0.0294% (inactive).

On to `C=C(C)C(N)=O`, for which the max response is -1.33% (inactive).

With `CN(C)CCCNCCCN`, the max response is -0.667% (inactive).

With `COC(=O)c1ccccc1`, the max response is 2.22% (inactive).

In the case of `CC(C=O)Cc1ccc(C(C)(C)C)cc1` (stereo not given), the max response was 9% (inactive) and 0.62% (inactive).

With `c1ccsc1`, the max response is 6.51% (inactive).

Take `COC(=O)CCCC(=O)OC`: the max response was -4.02% (inactive).

Consider `ClC/C=C/CCl`, for which the max response is 4.84% (inactive).

On to `CCOC(C)(C)C`, for which the max response was 9.83% (inactive).

For the molecule `O=CNc1ccccc1`, the max response is -2.01% (inactive).

In the case of `C=C(C)C(=O)OCC(C)O` (stereo not given), the max response is -4.55% (inactive).

As for `C1CCOC1`, the max response is -1.37% (inactive).

As to `C=CCOC(=O)CCCCCCCC`, the max response was -7.54% (inactive).

Regarding `NC(=O)CCCCC(N)=O`, the max response was 10.2% (inactive).

In the case of `Cc1ccc(Cl)cc1`, the max response was -4.66% (inactive).

On to `CC(=O)Nc1cccc(N)c1`, for which the max response was 8.3% (inactive).

As for `Cc1ccc(S(=O)(=O)NC2CCCCC2)cc1`, the max response is -5.72% (inactive).

For the molecule `CCCOCC(C)O` (stereo not given), the max response was 2.22% (inactive).

Consider `ClCCl`, for which the max response was -3.33% (inactive).

As for `CC(C)=CCC/C(C)=C/C=O`, the max response was -7.6% (inactive) and -9.91% (inactive).

As for `C/C=C(/C)C#N`, the max response was 0.0053% (inactive).

Turning to `CCOC(=O)OCC`, the max response was 1.3% (inactive).

`CC(N)CN` (stereo not given): the max response was -8.09% (inactive).

In the case of `Cc1ccc(C(C)(C)C)cc1`, the max response was 1.5% (inactive).

As for `CC(=O)c1cc(C)oc1C`, the max response was -13.5% (inactive).

Consider `C[C@@H]1CC2(OC[C@]3(C)O[C@H]23)O[C@H]2C[C@@]3(C)[C@@H]4CC[C@H]5C(C)(C)C(O[C@@H]6OC[C@@H](O)[C@H](O)[C@H]6O)CC[C@@]56C[C@@]46CC[C@]3(C)[C@@H]12` (stereo not given in full), for which the max response was -22.4% (inactive).
